# Test results as given in PubChem BioAssay AID525 (The Scripps Research Institute Molecular Screening Center, 2006).
# The whole screen tested about 65,000 compounds, of which about 360 (0.55%) were called active.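 The calls were made as follows: active = inhibition above the mean inhibition of all tested compounds plus 3 SD (cut at about 48% in these data); inactive = the rest.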 Many of the other results were omitted from the sample, so actives are more common in it than they were.
# Molecular target: Steroidogenic factor 1 (Homo sapiens) (UniProt Q13285)
# Sequence (Q13285 whole entry, looked up, the tested form may be a part): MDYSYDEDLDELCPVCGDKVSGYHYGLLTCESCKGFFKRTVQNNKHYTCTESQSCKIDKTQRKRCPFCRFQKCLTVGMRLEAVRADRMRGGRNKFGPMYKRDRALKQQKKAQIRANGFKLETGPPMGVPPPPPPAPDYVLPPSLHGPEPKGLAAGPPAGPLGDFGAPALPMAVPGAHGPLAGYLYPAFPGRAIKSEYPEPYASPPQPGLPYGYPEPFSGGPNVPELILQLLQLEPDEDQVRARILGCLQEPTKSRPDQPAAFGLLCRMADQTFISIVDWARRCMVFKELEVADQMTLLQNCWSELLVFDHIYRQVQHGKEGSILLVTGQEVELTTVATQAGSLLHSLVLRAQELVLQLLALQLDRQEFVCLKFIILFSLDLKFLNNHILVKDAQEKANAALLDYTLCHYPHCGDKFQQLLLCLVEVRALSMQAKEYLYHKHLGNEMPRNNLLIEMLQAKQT
# Test: inhibitors of human SF-1, primary screen, cell-based, CHO-K1, Gal4-SF-1 LBD, luciferase luminescence (AID 525);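 also: 0% = SF-1 transfected cells with DMSO and 100% = mock-transfected cells lacking SF-1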
# Details: CHO-K1 Gal4-SF-1 LBD luciferase reporter; at 10 µM; stronger effect = higher value
row,Compound,inhibition
1,CCC(=O)Oc1cccc(C(=O)Nc2ccc(-c3nnc(-c4ccco4)o3)cc2)c1,-79.8% (inactive)
2,CC(=O)OC(C(=O)NCCc1ccccc1)c1cccnc1 (stereo unspecified),4.1% (inactive)
3,C=CCN(c1ccc(C(N)=O)cc1)S(C)(=O)=O,-14.5% (inactive)
4,Cc1csc(NC(=O)C2CCCN2C(=O)OCC(C)C)n1 (stereo unspecified),5.9% (inactive)
5,O=C(NCCN1C(=O)C2C3C=CC(C3)C2C1=O)Nc1ccccn1 (stereo unspecified),-7.6% (inactive)
6,COc1cccc(OC)c1C(=O)Nc1nnc(C(C)C)s1,5.1% (inactive)
7,COc1cccc(CN2C(=O)CCC2(C)C(=O)NC2CCCCCC2)c1 (stereo unspecified),-6.9% (inactive)
8,CC(C)C(=O)Nc1cccc(C(=O)Nc2ccc3c(c2)OCO3)c1,-55% (inactive)
9,O=C(OC1CCOC1=O)c1ccc(-c2nc3ccccc3s2)s1 (stereo unspecified),59.9% (active)
10,O=C(c1cnn2ccccc12)N1CCc2ccccc21,-111% (inactive)
11,Cc1ccc(-c2nnc(SC(C)C#N)n2N)cc1 (stereo unspecified),-9.5% (inactive)
12,COCCN(CC(=O)Nc1ccccc1C)S(=O)(=O)c1ccc(S(=O)(=O)N2CCCC2)cc1,0.4% (inactive)
13,O=C(CN1CCN(c2ccccn2)CC1)NCc1cccs1,-7.1% (inactive)
14,Cn1nnc2cc(C(=O)NCCC3=CCCCC3)ccc21,-49.9% (inactive)
15,O=C(CS(=O)(=O)c1cn(Cc2cccc(F)c2)c2ccccc12)N1CCCCC1,-5.4% (inactive)
16,CCCCOc1ccc(-c2ncc(C(=O)OCC)c(N)n2)cc1,-49.8% (inactive)
17,Cc1[nH]c2ccc(S(N)(=O)=O)cc2c1C,-22.2% (inactive)
18,CCCOc1ccc(/C(O)=C2/C(=O)C(=O)N(CCN(C)C)C2c2ccc(OC)c(OC)c2)cc1 (stereo unspecified),-2.4% (inactive)
19,CCCCCN(C(=O)NC(=O)Nc1ccccc1OC)S(C)(=O)=O,-5.9% (inactive)
20,CC(Oc1ccc(Cl)cc1)C(=O)Nc1ncccn1 (stereo unspecified),16% (inactive)
21,CC[C@H]1CN2CCc3cc(OC)c(OC)cc3[C@@H]2C[C@@H]1C[C@H]1NCCc2cc(OC)c(OC)cc21,96% (active)
22,C=CCNC(=O)CCCOc1cccc(C)c1,-11.2% (inactive)
23,CCCOC(=O)Nc1ccccc1C(N)=O,-2.2% (inactive)
24,NC(=O)C1CC=CCC1C(=O)OCC(Cl)=C(Cl)Cl (stereo unspecified),38.2% (inactive)

row,Compound,inhibition
1,CC1CN(C2CCCCC2)c2nc3c(c(=O)n(C)c(=O)n3C)n2C1 (stereo unspecified),-1.7% (inactive)
2,CCN(CC)c1ccc(C(=O)OCC(=O)c2ccco2)cc1,-53.6% (inactive)
3,COC(=O)c1ccc(NC(=O)c2ccco2)cc1,-85.3% (inactive)
4,CN(c1ccc(C(=O)NCCC2=CCCCC2)cc1)S(C)(=O)=O,-55.4% (inactive)
5,Cn1c(=O)c2c(nc(SCC(=O)Nc3ccccc3N3CCCCC3)n2C)n(C)c1=O,-2.8% (inactive)
6,CCOC(=O)N1CCN(CC(=O)Nc2cc(C)nn2-c2nc3ccccc3s2)CC1,-0.5% (inactive)
7,CCOC(=O)N1CCN(C(=O)C2CCN(c3ncnc4c3sc3cccc(F)c34)CC2)CC1,55.2% (active)
8,O=C(C1CCN(S(=O)(=O)c2cnc[nH]2)CC1)N1CCN(Cc2ccc3c(c2)OCO3)CC1,6.1% (inactive)
9,CCC(=O)Nc1cccc(NC(=O)CSc2nnc(-c3ccc(NS(C)(=O)=O)cc3)n2C)c1,-2.4% (inactive)
10,CC1CCCCN1S(=O)(=O)c1ccc(C(=O)Nc2nnc(-c3cccs3)o2)cc1 (stereo unspecified),49.4% (active)
11,COc1ccc(C)c2sc(=NC(=O)c3ccc(C#N)cc3)n(C)c12,-42.4% (inactive)
12,O=S(=O)(Nc1ccc2nc(-c3ccco3)[nH]c2c1)c1ccccc1,-53.5% (inactive)
13,Cn1c(=O)c2c(nc(SCCNS(=O)(=O)c3ccccc3)n2C)n(C)c1=O,13.3% (inactive)
14,CCCNC(=O)C1CC(=O)N(c2ccc(OCC(=O)Nc3cccc(C)c3C)cc2)C1 (stereo unspecified),-1% (inactive)
15,CCCCCCOC(=O)NCC(O)c1ccccc1 (stereo unspecified),-52.5% (inactive)
16,N/C(=N\c1nc2ccccc2o1)NC(=O)C(Cc1ccccc1)N1C(=O)c2ccccc2C1=O (stereo unspecified),0.7% (inactive)
17,OCCCNC(c1ccccc1)c1ccc(O)cc1 (stereo unspecified),-6.6% (inactive)
18,CCC(=O)Nc1ccc2c(c1)nc(CCN1CCN(C)CC1)n2C,2.6% (inactive)
19,COc1ccc(N2C(=O)CCC(C(=O)Nc3ccccn3)C2c2ccc(OC)c(OC)c2)cc1 (stereo unspecified),-11% (inactive)
20,C/C(=N\O)C1(C)N(O)C(C)(C)C(c2ccc(Br)cc2)=[N+]1[O-] (stereo unspecified),8.5% (inactive)
21,O=C(CN1C(=O)C2C3C=CC(C3)C2C1=O)NCC1COc2ccccc2O1 (stereo unspecified),-7.1% (inactive)
22,C=C(C)CSc1nc(N)c2c3c(sc2n1)CCC3,-51.4% (inactive)
23,O=C(CN1C(=O)COc2ccccc21)NCCN1CCc2ccccc2C1,1.3% (inactive)
24,O=C(Nn1cnc2ccccc2c1=O)c1ccc(F)cc1Cl,-64.7% (inactive)

row,Compound,inhibition
1,COc1ccc(CC(=O)Nc2ccc(-c3nnc(-c4ccccc4)o3)cc2)cc1,59.5% (active)
2,CC[C@]1(O)CC2CN(CCc3c([nH]c4ccccc34)[C@@](C(=O)OC)(c3cc4c(cc3OC)N(C=O)[C@H]3[C@@](O)(C(=O)OC)[C@H](OC(C)=O)[C@]5(CC)C=CCN6CC[C@]43[C@@H]65)C2)C1 (stereo partly specified),73.8% (active)
3,COc1ccc(-c2cn3ccsc3n2)cc1,-53.3% (inactive)
4,c1cc(-n2cnnn2)ccc1NC1=NCCC1,9.1% (inactive)
5,COc1cccc(N(CC(=O)NC2CCCC2)C(=O)Cn2nnc(-c3ccc(C)cc3)n2)c1,-13.3% (inactive)
6,CCOC(=O)CCC(=O)OCC(=O)NC(C)C1CC2CCC1C2 (stereo unspecified),0.5% (inactive)
7,CCOc1cc(C(=O)N2CCc3cc(OC)c(OC)cc3C2)ccc1OC(F)F,77.3% (active)
8,CCOC(=O)N1CCN(C(=O)C2CCCN(c3ncnc4c3sc3cccc(F)c34)C2)CC1 (stereo unspecified),2.8% (inactive)
9,O=C(NCc1cn2ccsc2n1)Nc1ccc(Cl)cc1,1.7% (inactive)
10,COc1ccc(N2CCN(CCNC(=O)CCN3C(=O)COc4ccccc43)CC2)cc1,11.5% (inactive)
11,COc1ccc(-n2ncc3c(N4CCc5ccccc54)ncnc32)cc1,-59.8% (inactive)
12,Cc1cnc(NC(=O)CSc2nnc(-c3ccccc3)n2Cc2ccccc2)s1,13.7% (inactive)
13,COc1ccc(-c2nc(-c3ccccc3)no2)c(OC)c1,82.9% (active)
14,CC(C)(C)NC(=O)Cn1nnc(-c2ccccc2Cl)n1,-50% (inactive)
15,Cc1cc(NC(=O)c2cc(-c3cccs3)on2)nn1Cc1ccc(Cl)cc1,2.7% (inactive)
16,COc1ccc(N2CC(C)Cn3c2nc2c3c(=O)n(Cc3ccccc3F)c(=O)n2C)c(OC)c1 (stereo unspecified),-2.3% (inactive)
17,O=C(Nc1ccccc1F)c1cc(S(=O)(=O)N2CCCCC2)cs1,4.9% (inactive)
18,COc1ccc(OCCCC(=O)Nc2nnc(C3CCCO3)s2)cc1 (stereo unspecified),-1.2% (inactive)
19,CCn1c(CNc2ccc(OC)cc2)nnc1SCC(=O)c1ccc(OC)cc1,9.6% (inactive)
20,CC(C)(C)n1nc2c(c1NC(=O)c1ccc(S(=O)(=O)N3CCCC3)cc1)CS(=O)C2 (stereo unspecified),6.6% (inactive)
21,CCOc1ccc(-c2nnc(-c3ccco3)o2)cc1,48% (active)
22,CN(Cc1ccccc1)Cc1ccccc1F,9.2% (inactive)
23,CS(=O)(=O)c1ccc2nc(NC(=O)CN3CCCCCC3)sc2c1,3.7% (inactive)
24,C[N+]1(CCNC(=O)/C=N/O)CCCCC1,3.2% (inactive)

row,Compound,inhibition
1,O=C(CSCc1cccs1)N1CCCC1,-60.5% (inactive)
2,O=C(Cn1cc2c(n1)CCCCC2)NCCN1CCOCC1,8.1% (inactive)
3,COC(=O)N1CN(C(=O)OC)CN(C(=O)OC)C1,-1.7% (inactive)
4,O=C(CSc1nnc(-c2c[nH]c3ccccc23)n1-c1ccc(F)cc1)NCc1ccco1,-15.6% (inactive)
5,CC1CCCN(Cc2nc3c(c(=O)n(C)c(=O)n3C)n2CC(=O)c2ccccc2)C1 (stereo unspecified),-26.7% (inactive)
6,Nc1ncc(-c2cc3ccccc3oc2=O)s1,-79.3% (inactive)
7,Fc1ccc2[nH]c3c(N4CCN(Cc5ccc6c(c5)OCO6)CC4)ncnc3c2c1,83.3% (active)
8,CCn1c(CSc2nncn2-c2ccc(OC)cc2)nc2cc(S(=O)(=O)N(C)C)ccc21,-10.1% (inactive)
9,CCNC(=O)CCc1nc(-c2ccc(C(C)(C)C)cc2)no1,86.4% (active)
10,CCOc1cc(C(=S)N2CCOCC2)ccc1O,3.9% (inactive)
11,COc1cc(C2C3C(=O)N(c4ccccc4)C(=O)C3ON2c2ccccc2)ccc1O (stereo unspecified),-51.7% (inactive)
12,CN(C)c1ccc(CNC23CN4CN(CN(C4)C2)C3)cc1,14.1% (inactive)
13,CCS(=O)(=O)N1CCC(C(=O)N2CCN(c3ccccc3)CC2)CC1,0.7% (inactive)
14,O=C(COc1ccc(Cl)cc1)Nc1ccccc1CO,-29% (inactive)
15,COC(=O)c1ccccc1NC(=O)C1CCN(S(=O)(=O)c2cc(OC)ccc2OC)CC1,4.4% (inactive)
16,Cc1noc(/C=C/N(C)C)c1S(=O)(=O)N1CCCC(C(=O)NCc2ccco2)C1 (stereo unspecified),15% (inactive)
17,NC(=O)CCCC1=NS(=O)(=O)c2ccccc2N1,10.1% (inactive)
18,O=C(NCc1ccccn1)Nc1ccc(F)cc1,-14.7% (inactive)
19,O=C(CSc1nnc2ccccn12)c1ccccc1,-55.3% (inactive)
20,O=C(NCCCN1CCN(C2CCCCC2)CC1)Nc1ccccc1C(F)(F)F,-13.5% (inactive)
21,Cn1c(=O)c2cn(-c3cccc4ccccc34)cc2n(C)c1=O,-21.5% (inactive)
22,CCOC(=O)c1ccc(-c2ccc(C(=O)Nc3cccnc3)o2)cc1,-51.3% (inactive)
23,O=C(Nc1ccc(Cl)cn1)c1cnn2cccnc12,-63.8% (inactive)
24,COc1cc(Cl)c(C)cc1NC(=O)CSc1nnc(-c2cccnc2)n1Cc1ccco1,-10.6% (inactive)
